The target in one experiment is Albumin (Bos taurus) (UniProt P02769). Briefly: bovine serum albumin binders on microarray, profiling panel, artefact control for SMM control protein annotation, biochemical, small-molecule microarray, Alexa647 label, 635/667 nm fluorescence (AID 1118).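 Further: score merges 667 nm emission intensity and signal-to-noise per printed compound spot.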 Particulars: BSA-A647 binding, fluorescence 635 nm, higher = more signal.
A short description of experiment [1]: small-molecule microarray binders of probe aXIP, primary screen, biochemical, NeuroSMM set, 635/667 nm fluorescence (AID 1119).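 Further: probe is the protein aXip251-270 applied at 1 µg/mL to compound-printed slides; binding of probe to printed compounds measured as 667 nm fluorescence plus signal to noise.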 The conditions noted are these: higher = more signal, called active from +8 up or from −8 down.
Experiment [2] can be described thus: small-molecule binders of probe aNOTCH3, primary screen, biochemical, small-molecule microarray, 635/667 nm fluorescence (AID 1120).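 Further: probe is a biotin-tagged antibody raised against NOTCH3 rather than NOTCH3 protein; score merges spot fluorescence near 667 nm with spot signal to noise.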 Particulars: higher = more signal.
Experiment [3] can be described thus: small-molecule binders of probe aNOTCH2, primary screen, biochemical, small-molecule microarray, 635/667 nm fluorescence (AID 1121).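 Further: score merges feature fluorescence read at 667 nm with its signal to noise.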 The conditions noted are these: higher = more signal.
Experiment [4] addresses Carbonic anhydrase 2 (Homo sapiens) (UniProt P00918). Description: CAII small-molecule binders, profiling panel, biochemical, small-molecule microarray, Alexa647-labelled CAII (AID 1122). Particulars: CAII-A647 binding fluorescence, higher = more signal.
Experiment [5] can be described thus: COS7 lysate on small-molecule microarray, probe aHis, 635 nm (AID 1123).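 Further: z-score combines 667nm fluorescence intensity with signal-to-noise per printed compound spot.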 The conditions noted are these: COS7 cell lysate, fluorescence, higher = more signal.
Experiment [6] is described as follows: compound binding in COS7 lysate, probe aLAP1, primary screen, cell lysate, small-molecule microarray (AID 1124).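 Further: lysate comes from COS7 cells expressing LAP1 and is applied at 0.3 µg/mL; score merges spot fluorescence near 667 nm with signal-to-noise over triplicate slides.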 Particulars: probe aLAP1, fluorescence, higher = more signal.
Another experiment has as its system Sam68 (KHDRBS1). Description: Sam68 small-molecule binders, primary screen, biochemical, small-molecule microarray, 635 nm fluorescence (AID 1125).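 Further: score merges 667 nm channel intensity with signal to noise over triplicate slides.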 The conditions noted are these: small-molecule microarray binding, higher = more signal.
Experiment [7] has as its system Chordin-like protein 2 (CHRDL2). Description: CHRDL2 small-molecule binders, primary screen, biochemical, small-molecule microarray, 635 nm fluorescence (AID 1126).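 Further: printed compound slides probed with Chrdl2 protein at 4 µg/mL for 1 h at 4 C; score merges 667 nm emission intensity with signal to noise over three replicate slides.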 The conditions noted are these: small-molecule microarray binding, fluorescence 635 nm; higher = more signal.
Experiment [8] concerns the target Concanavalin-A (Canavalia ensiformis) (UniProt P02866). Briefly: ConA small-molecule binders, primary screen, artefact control for SMM control protein annotation, biochemical, small-molecule microarray, Alexa647 label, 635 nm (AID 1127).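 Further: z combines 667 nm emission intensity with signal-to-noise across three replicate slides.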 The conditions noted are these: ConA-A647 binding fluorescence, higher = more signal.

The text below walks through data of PubChem BioAssay.

Active and inactive are the calls of the source.

Sequence of Concanavalin-A (Canavalia ensiformis) (P02866 whole entry, looked up): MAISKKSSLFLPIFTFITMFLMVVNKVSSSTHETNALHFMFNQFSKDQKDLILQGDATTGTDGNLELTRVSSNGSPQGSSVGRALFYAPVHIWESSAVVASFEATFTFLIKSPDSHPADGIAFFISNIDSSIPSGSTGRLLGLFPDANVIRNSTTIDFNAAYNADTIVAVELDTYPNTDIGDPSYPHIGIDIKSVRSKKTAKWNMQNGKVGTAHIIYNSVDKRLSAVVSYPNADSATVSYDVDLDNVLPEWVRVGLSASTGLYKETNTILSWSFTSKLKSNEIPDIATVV
Sequence of Albumin (Bos taurus) (P02769 whole entry, looked up): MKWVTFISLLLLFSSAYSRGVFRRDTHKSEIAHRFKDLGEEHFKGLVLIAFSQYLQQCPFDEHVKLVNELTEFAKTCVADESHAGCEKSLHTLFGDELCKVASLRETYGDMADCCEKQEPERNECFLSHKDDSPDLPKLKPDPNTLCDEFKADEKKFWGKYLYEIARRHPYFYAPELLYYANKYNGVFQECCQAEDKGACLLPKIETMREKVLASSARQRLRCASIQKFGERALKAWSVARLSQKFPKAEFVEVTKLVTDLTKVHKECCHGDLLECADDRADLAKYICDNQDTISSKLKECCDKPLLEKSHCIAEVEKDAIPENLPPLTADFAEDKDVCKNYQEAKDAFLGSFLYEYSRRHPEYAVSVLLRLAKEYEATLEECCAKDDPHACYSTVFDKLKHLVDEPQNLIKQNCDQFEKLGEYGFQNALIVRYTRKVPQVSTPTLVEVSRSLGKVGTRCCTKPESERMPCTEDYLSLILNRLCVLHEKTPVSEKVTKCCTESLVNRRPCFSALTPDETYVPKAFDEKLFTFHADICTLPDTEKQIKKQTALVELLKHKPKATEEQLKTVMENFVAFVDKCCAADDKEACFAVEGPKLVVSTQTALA

As to `CCCCCCCCCCC(O)C1C=CC2C(=O)N(C)C(=O)C2N1Nc1ccccc1` (stereo not given), the composite z-score was 0.0703 with Albumin (Bos taurus); -0.0975 in [2]; -0.271 in experiment [3]; -0.0594 in [4]; 0.907 in experiment [5]; 0.478 in [6]. Moreover, the figures for the composite z-score (with Sam68 (KHDRBS1); in experiment [7]; in experiment [8]) were -1.52, -1.84 and -0.834, respectively. Besides, the composite Z-score in [1] is 0.636 (inactive).

On to `Cc1ccc(S[C@]2(C(=O)NC(C)C)CC(=O)N(Cc3ccccc3)[C@@H]2c2ccc(CO)cc2)cc1`, for which the composite z-score in the experiment with Albumin (Bos taurus) was 0.161; in [2] it was -0.333; in [3] it was -0.0451; in [4], 0.445; in [5], -0.0367; in experiment [6], -0.915. In addition, the composite z-score in the experiment on Sam68 (KHDRBS1) was -0.76; in [7], -1.31; in experiment [8], -1.06. Further, in experiment [1], the composite Z-score is 0.339 (inactive).

As for `CC1CC/C=C\[C@H]2OC34C=CCN(CCN5CCOCC5)C(=O)[C@H]3N(C(CO)C(C)C)C(=O)[C@@H]4C2C(=O)O1` (stereo not given in full), the composite z-score in the experiment with Albumin (Bos taurus) is -0.466; in [2], -0.111; in [3] it was -0.0837; in [4] it was 0.854; in experiment [5], 0.214; in [6], 1.47. Besides, the composite z-score was 0.889 in the experiment with Sam68 (KHDRBS1), -0.571 in experiment [7] and 0.475 in experiment [8]. The composite Z-score in experiment [1] is 0.769 (inactive).

`CCCCN1CC=CC23O[C@@H]4/C=C\CCC(C)OC(=O)C4[C@H]2C(=O)N(CCO)[C@@H]3C1=O` (stereo not given in full): the composite z-score with Albumin (Bos taurus) is 0.197; in [2] it was -0.0745; in experiment [3], -0.101; in [4], 0.97; in experiment [5], 2.47; in experiment [6], 1.49. The composite z-score in the experiment with Sam68 (KHDRBS1) was 0.852; in experiment [7], -0.789; in [8], -0.833. The composite Z-score in experiment [1] is 2.55 (inactive).

Regarding `O=C1O[C@@H](c2ccccc2)[C@@H](c2ccccc2)N2[C@@H](c3ccccc3OCCO)[C@]3(C(=O)Nc4ccc(C#CC5(O)CCCCCC5)cc43)[C@@H](C(=O)N3CCCCCCC3)[C@H]12`, the composite z-score in the experiment with Albumin (Bos taurus) was -0.411; in [2], 2.33; in [3] it was 1.21; in experiment [4], 1.06; in experiment [5], 5.19; in [6], 1.41. Also, the composite z-score with Sam68 (KHDRBS1) turned out to be 1.33; in [7], 1.69; in experiment [8], 0.93. For the same compound, in experiment [1], the composite Z-score was 9.73 (active).

`C=C(CC1([C@@H](NP(=O)(c2ccccc2)c2ccccc2)[C@H]2C[C@@H]2CCCC)CC1)c1cccc(OC)c1`: the composite z-score was 0.615 with Albumin (Bos taurus); 0.222 in [2]; 0.119 in experiment [3]; 0.334 in [4]; 1.86 in [5]; -0.151 in experiment [6]. Further, the composite z-score in the experiment with Sam68 (KHDRBS1) is -0.176; in experiment [7], -1.06; in experiment [8], 0.506. Besides, the composite Z-score in [1] was 0.107 (inactive).

On to `COCCOC(=O)N1C(=O)[C@@]2(c3cc(C#CCNC(N)=O)ccc31)[C@H](C(=O)Nc1nc3ccccc3s1)[C@H]1C(=O)O[C@H](c3ccccc3)[C@H](c3ccccc3)N1[C@@H]2c1ccc(O)cc1`, for which the composite z-score with Albumin (Bos taurus) is -0.376; in experiment [2], 0.0203; in experiment [3], -0.0094; in experiment [4], 0.214; in experiment [5], 0.734; in [6] it was 0.16. Also, the composite z-score in the experiment with Sam68 (KHDRBS1) is 1.02; in experiment [7], 0.306; in [8] it was 1.1. Further, the composite Z-score in experiment [1] was -0.263 (inactive).

As to `CC[C@@H](O[Si](C#C[Si](C(C)C)(C(C)C)C(C)C)(C(C)C)C(C)C)c1cn([C@H](CO)Cc2ccccc2)nn1`, the composite z-score with Albumin (Bos taurus) is 0.239; in experiment [2], -0.0077; in experiment [3] it was -0.0995; in experiment [4] it was 0.409; in experiment [5] it was 0.398; in experiment [6] it was 0.0485. The composite z-score in the experiment on Sam68 (KHDRBS1) was 1.09; in experiment [7], 0.414; in experiment [8], 0.346. The composite Z-score in experiment [1] is 0.133 (inactive).

On to `COCCOC(=O)N1C(=O)[C@@]2(c3cc(C#CCNC(N)=O)ccc31)[C@H](C(N)=O)[C@H]1C(=O)O[C@H](c3ccccc3)[C@H](c3ccccc3)N1[C@@H]2c1ccc(O)cc1`, for which the composite z-score in the experiment with Albumin (Bos taurus) is -0.153; in experiment [2], 0.153; in experiment [3] it was 0.234; in [4], 0.606; in experiment [5], 0.609; in experiment [6], -0.545. The composite z-score is -0.148 in the experiment with Sam68 (KHDRBS1), 0.267 in experiment [7] and -0.267 in experiment [8]. Besides, the composite Z-score in experiment [1] was 0.003 (inactive).

As for `CN1C(=O)C2CC=C(C3=CCO[C@@H]3[C@H]3CCCN3S(=O)(=O)c3ccccc3[N+](=O)[O-])CC2C1=O` (stereo not given in full), the composite z-score in the experiment with Albumin (Bos taurus) is 0.811; in experiment [2], -0.0647; in [3], -0.106; in experiment [4], -0.0199; in experiment [5], 0.205; in experiment [6], -0.065. The figures for the composite z-score (in the experiment on Sam68 (KHDRBS1); in [7]; in [8]) were -0.7, -0.537 and -0.65, respectively. For the same compound, in experiment [1], the composite Z-score was 0.0129 (inactive).

As to `CCCC[C@@H](O)C1=C(C)Cn2c(=O)n(-c3ccccc3)c(=O)n2[C@H]1CO`, the composite z-score was 0.138 in the experiment with Albumin (Bos taurus); -0.0647 in experiment [2]; -0.219 in experiment [3]; -0.313 in [4]; 0.332 in experiment [5]; -0.0242 in experiment [6]. Also, the composite z-score with Sam68 (KHDRBS1) was -0.92; in experiment [7], 0.24; in experiment [8], -0.827. Moreover, in experiment [1], the composite Z-score is -0.301 (inactive).

Regarding `[N-]=[N+]=NCc1ccccc1C[C@]1(C(=O)N2CCCCC2)COC(c2ccc(OCCCO)cc2)=N1`, the composite z-score in the experiment with Albumin (Bos taurus) was 0.744; in experiment [2], -0.159; in experiment [3], -0.242; in [4] it was 0.375; in [5], 1.58; in experiment [6], -0.44. The composite z-score in the experiment with Sam68 (KHDRBS1) is 1.24; in experiment [7], 0.0846; in experiment [8], 0.984. In addition, the composite Z-score in experiment [1] is -0.838 (inactive).

Take `COC(=O)[C@@]1(Cc2ccc(F)cc2)[C@H]2c3cc(C(=O)N4CCCC4)n(C[C@H](O)CO)c3C[C@H]2CN1C(=O)c1ccccc1`: the composite z-score with Albumin (Bos taurus) worked out at 1.13; in experiment [2], 0.591; in experiment [3], 0.678; in [4] it was 0.844; in experiment [5] it was 2.88; in [6] it was 1.23. In addition, the composite z-score worked out at 0.208 in the experiment on Sam68 (KHDRBS1), 0.0578 in [7] and 0.779 in [8]. For the same compound, in [1], the composite Z-score is 0.133 (inactive).

On to `[N-]=[N+]=NCc1ccccc1C[C@@]1(C(N)=O)N=C(c2ccc(OCCCO)cc2)O[C@@H]1c1ccccc1N=[N+]=[N-]`, for which the composite z-score in the experiment with Albumin (Bos taurus) was 0.873; in experiment [2], 0.0065; in experiment [3], 0.0368; in [4], 0.63; in experiment [5], 2.8; in [6], 0.197. The composite z-score in the experiment with Sam68 (KHDRBS1) came out at 0.816; in experiment [7], 0.0247; in [8], 1.12. The composite Z-score in [1] is -0.254 (inactive).

Take `CCCCN1CC=CC23O[C@@H]4/C=C\CCCOC(=O)C4[C@H]2C(=O)N(CCCCCCO)[C@@H]3C1=O` (stereo not given in full): the composite z-score is -0.768 in the experiment with Albumin (Bos taurus); -0.165 in experiment [2]; -0.172 in [3]; 0.83 in experiment [4]; 1.66 in experiment [5]; 1.17 in experiment [6]. Besides, the composite z-score is 0.177 with Sam68 (KHDRBS1), -1.87 in experiment [7] and -0.535 in [8]. The composite Z-score in experiment [1] is 0.276 (inactive).
